For test [1], the system named is Tyrosine-protein kinase ABL1 (Homo sapiens), P00519 [T315I]. To be noted: at 1 µM.
The subject of test [2] is Tyrosine-protein kinase ABL1 (Homo sapiens), P00519 [Y253F]. Conditions: at 0.1 µM.
For test [3] the test system is unchanged. Conditions: at 1 µM.
The target of test [4] is Tyrosine-protein kinase ABL1 (Homo sapiens) (UniProt P00519). To be noted: at 0.1 µM.
Test [5] shares this target. To be noted: at 1 µM.
Test [6] addresses ALK tyrosine kinase receptor (Homo sapiens) (UniProt Q9UM73). Conditions: at 0.1 µM.
Test [7] has the same target. To be noted: at 1 µM.
Test [8] addresses Tyrosine-protein kinase ABL2 (Homo sapiens) (UniProt P42684). To be noted: at 0.1 µM.
The target is the same in test [9]. To be noted: at 1 µM.
For test [10], the target named is Tyrosine-protein kinase receptor UFO (Homo sapiens) (UniProt P30530). Conditions: at 0.1 µM.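 Further: values are mean percent inhibition of AXL from the GSK PKIS screen.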
Sequence of Tyrosine-protein kinase receptor UFO (Homo sapiens) (P30530 whole entry): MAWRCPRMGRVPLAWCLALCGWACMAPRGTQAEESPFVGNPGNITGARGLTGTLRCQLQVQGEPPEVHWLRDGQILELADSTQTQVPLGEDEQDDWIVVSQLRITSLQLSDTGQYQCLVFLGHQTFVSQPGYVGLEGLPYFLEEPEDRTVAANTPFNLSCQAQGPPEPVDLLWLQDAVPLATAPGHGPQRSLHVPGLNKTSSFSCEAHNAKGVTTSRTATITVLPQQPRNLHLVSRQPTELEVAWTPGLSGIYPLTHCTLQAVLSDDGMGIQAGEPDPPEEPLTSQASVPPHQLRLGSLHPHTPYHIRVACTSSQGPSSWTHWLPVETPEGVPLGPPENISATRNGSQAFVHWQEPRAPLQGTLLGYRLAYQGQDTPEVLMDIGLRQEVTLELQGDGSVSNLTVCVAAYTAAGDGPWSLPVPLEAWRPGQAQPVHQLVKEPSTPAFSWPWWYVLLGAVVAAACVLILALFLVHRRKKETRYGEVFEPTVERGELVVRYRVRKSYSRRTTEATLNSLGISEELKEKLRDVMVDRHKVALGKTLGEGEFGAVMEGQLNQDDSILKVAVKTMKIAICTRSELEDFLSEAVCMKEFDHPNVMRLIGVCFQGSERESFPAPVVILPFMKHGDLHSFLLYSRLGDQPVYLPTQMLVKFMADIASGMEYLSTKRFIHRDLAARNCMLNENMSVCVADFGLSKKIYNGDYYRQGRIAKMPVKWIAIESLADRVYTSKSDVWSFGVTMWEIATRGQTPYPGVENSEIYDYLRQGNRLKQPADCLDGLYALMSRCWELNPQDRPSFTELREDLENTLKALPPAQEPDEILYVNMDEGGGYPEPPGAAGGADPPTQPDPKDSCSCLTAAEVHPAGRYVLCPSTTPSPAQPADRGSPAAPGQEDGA

Sequence of Tyrosine-protein kinase ABL2 (Homo sapiens) (P42684 whole entry): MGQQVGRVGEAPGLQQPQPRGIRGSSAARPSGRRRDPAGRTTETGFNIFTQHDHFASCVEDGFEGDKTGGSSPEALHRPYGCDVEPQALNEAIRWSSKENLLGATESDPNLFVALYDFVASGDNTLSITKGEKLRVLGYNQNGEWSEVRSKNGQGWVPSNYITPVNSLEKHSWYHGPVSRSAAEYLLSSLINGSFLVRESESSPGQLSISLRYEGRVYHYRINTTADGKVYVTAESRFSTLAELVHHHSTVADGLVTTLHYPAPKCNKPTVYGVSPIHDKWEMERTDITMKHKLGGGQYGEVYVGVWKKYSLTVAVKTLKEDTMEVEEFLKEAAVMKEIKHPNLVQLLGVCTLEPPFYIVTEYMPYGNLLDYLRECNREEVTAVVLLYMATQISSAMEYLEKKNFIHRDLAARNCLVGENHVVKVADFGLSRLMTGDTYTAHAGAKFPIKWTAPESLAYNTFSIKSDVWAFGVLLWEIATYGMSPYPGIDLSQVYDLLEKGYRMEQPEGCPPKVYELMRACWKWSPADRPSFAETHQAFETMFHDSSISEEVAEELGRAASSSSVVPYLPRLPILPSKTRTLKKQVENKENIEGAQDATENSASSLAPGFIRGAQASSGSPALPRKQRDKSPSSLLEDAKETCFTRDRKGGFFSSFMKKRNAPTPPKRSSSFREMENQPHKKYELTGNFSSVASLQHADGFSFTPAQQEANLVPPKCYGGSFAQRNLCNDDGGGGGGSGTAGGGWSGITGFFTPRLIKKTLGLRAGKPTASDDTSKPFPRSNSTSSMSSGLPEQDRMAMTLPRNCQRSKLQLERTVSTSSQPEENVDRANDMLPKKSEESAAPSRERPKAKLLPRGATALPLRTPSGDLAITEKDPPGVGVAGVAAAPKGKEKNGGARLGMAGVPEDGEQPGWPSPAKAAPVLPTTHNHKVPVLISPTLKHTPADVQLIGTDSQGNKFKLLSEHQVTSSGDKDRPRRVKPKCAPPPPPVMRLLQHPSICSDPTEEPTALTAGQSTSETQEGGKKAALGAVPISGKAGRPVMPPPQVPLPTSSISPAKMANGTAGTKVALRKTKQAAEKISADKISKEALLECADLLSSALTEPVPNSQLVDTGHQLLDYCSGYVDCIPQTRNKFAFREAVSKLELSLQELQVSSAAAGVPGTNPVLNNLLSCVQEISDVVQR
Sequence of ALK tyrosine kinase receptor (Homo sapiens) (Q9UM73 19-1620 limits assumed): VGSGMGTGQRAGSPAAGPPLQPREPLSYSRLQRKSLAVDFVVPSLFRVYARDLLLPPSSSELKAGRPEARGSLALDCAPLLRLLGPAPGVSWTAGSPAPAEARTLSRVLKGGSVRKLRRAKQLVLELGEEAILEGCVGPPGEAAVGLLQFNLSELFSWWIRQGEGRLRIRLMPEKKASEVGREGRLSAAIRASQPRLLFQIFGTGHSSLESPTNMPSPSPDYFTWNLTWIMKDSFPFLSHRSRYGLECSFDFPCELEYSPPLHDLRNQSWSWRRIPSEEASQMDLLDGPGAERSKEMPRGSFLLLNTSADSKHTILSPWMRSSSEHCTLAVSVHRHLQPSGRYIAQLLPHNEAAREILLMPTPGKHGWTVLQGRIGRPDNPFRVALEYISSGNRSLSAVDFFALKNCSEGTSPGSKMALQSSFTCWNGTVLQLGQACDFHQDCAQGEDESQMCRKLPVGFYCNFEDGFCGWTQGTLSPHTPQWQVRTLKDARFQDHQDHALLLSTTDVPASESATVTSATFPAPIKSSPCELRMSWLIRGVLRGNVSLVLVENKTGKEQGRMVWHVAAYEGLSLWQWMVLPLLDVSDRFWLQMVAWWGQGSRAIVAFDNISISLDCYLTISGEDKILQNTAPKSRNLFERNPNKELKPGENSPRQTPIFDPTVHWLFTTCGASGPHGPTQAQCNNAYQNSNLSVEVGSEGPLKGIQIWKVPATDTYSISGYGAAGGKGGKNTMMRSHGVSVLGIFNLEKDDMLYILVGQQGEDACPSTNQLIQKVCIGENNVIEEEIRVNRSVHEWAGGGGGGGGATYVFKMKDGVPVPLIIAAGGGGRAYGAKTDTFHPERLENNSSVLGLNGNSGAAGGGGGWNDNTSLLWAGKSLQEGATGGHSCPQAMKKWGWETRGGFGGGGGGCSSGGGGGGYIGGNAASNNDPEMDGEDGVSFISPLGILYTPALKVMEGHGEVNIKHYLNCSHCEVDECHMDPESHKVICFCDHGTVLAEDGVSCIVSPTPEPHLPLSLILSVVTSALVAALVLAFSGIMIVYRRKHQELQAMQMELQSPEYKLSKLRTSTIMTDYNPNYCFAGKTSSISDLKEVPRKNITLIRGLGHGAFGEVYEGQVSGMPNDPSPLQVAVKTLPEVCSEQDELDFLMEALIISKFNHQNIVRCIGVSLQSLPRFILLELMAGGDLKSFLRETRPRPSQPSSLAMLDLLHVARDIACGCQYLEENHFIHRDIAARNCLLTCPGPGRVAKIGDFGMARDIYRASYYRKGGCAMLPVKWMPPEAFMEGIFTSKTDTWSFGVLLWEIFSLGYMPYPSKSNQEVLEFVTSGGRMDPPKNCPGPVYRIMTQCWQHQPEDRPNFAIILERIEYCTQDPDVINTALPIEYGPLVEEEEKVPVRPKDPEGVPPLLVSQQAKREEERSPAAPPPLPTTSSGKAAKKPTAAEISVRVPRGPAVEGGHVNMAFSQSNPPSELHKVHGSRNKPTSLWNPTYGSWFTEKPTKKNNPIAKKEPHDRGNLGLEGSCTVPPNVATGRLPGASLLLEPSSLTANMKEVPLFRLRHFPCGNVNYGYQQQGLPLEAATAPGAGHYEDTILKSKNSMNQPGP

As a reminder, the inhibition is the relative decrease from the control value, in per cent. Regarding `CCn1c(-c2nonc2N)nc2c(C#CC(C)(C)O)nc(CN3CCCC3)cc21`, the inhibition in [1] is 0.96%; in test [2], 0.59%; in test [3], -0.16%; in [4], 0.66%; in test [5], 3.27%; in [6], -0.84%. For the same compound, the inhibition in test [7] came to 0.01%; in test [8], 2.08%; in [9], 5.65%; in test [10], 1.88%.

As for `CC1=C(C(=O)Nc2ccc3[nH]ncc3c2)C(c2ccc(Cl)c(Cl)c2)CC(=O)N1` (stereo not given), the inhibition in test [1] is 2.96%; in [2], 2.96%; in test [3] it was 0.52%; in [4], 2.43%; in [5] it was 7.38%; in [6] it was 0.6%. In addition, the inhibition in [7] was 3.88%; in test [8], 2.19%; in [9], 3.97%; in test [10], -2.18%.

Take `CCn1c(-c2nonc2N)nc2cnc(Oc3cccc(NC(=O)c4ccc(OCCN5CCOCC5)cc4)c3)cc21`: the inhibition in test [1] came out at 4.26%; in test [2], 5.27%; in test [3] it was 4.41%; in test [4], 3.37%; in test [5], 11.1%; in test [6] it was 1.15%. In addition, the inhibition in test [7] was 3.72%; in test [8], 4.56%; in test [9], 7.99%; in [10], -6.28%.

For the compound `c1cnn2ncc(-c3ccnc(Nc4ccc5c(c4)OCCO5)n3)c2c1`, the inhibition in test [1] amounted to 35.9%; in test [2], 9.16%; in test [3] it was 36%; in [4] it was 7.67%; in test [5] it was 38.7%; in [6], 3.96%. In addition, the inhibition in [7] is 31.7%; in test [8], 7.27%; in test [9] it was 43.9%; in test [10], -2.3%.

In the case of `Cc1ccc(NC(=O)c2ccnc(N3CCCC3)c2)cc1-c1ccc(C(=O)NCC2CC2)cc1`, the inhibition in [1] is 2.61%; in test [2] it was 2.64%; in [3] it was 3.85%; in test [4] it was -0.85%; in test [5] it was 4.81%; in [6], 0.36%. For the same compound, the inhibition in test [7] is 5.33%; in test [8] it was -0.85%; in test [9] it was 7.46%; in test [10], -7.11%.

In the case of `CN(C)c1cc2c(Nc3ccc4nc(Cc5ccccc5)[nH]c4c3)ncnc2cn1`, the inhibition in test [1] amounted to 4.5%; in test [2] it was 4.02%; in test [3] it was 6.17%; in [4], 5.47%; in test [5], 9.51%; in test [6], 4.99%. Further, the inhibition in [7] was 4.24%; in [8], 4.28%; in test [9], 7.06%; in test [10], -8.08%.

On to `CCN1CCC(CC(=O)Nc2n[nH]c3nc(-c4cccs4)c(Br)cc23)CC1`, for which the inhibition was 22.7% in test [1]; -0.82% in test [2]; 5.45% in test [3]; 2.56% in test [4]; 7.83% in test [5]; -2.08% in test [6]. The inhibition in test [7] was -1.3%; in test [8], -0.08%; in [9], 2.5%; in test [10], 1.67%.

On to `CS(=O)(=O)CCN(CC#N)Cc1ccc(-c2ccc3ncnc(Nc4ccc(OCc5cccc(F)c5)c(Cl)c4)c3c2)o1`, for which the inhibition in [1] is -0.34%; in test [2], 2.36%; in [3] it was 1.9%; in [4] it was -2.3%; in [5] it was -2.95%; in [6] it was -2.83%. Further, the inhibition in test [7] is -0.48%; in test [8], -2.62%; in test [9] it was -1.72%; in test [10] it was -6.1%.

As for `CC1=C(C(=O)Nc2ccc3[nH]ncc3c2)C(c2ccc(F)cc2)NC(=O)N1` (stereo not given), the inhibition in test [1] turned out to be 2.66%; in [2] it was 1.48%; in test [3], 5.27%; in test [4] it was 3.51%; in test [5], 8.74%; in [6] it was 0.35%. Further, the inhibition in [7] is 3.89%; in test [8], 2.2%; in test [9], 19.7%; in test [10], -2.41%.

For the compound `Fc1cccc(COc2ccc(Nc3ncnc4sc(-c5cccs5)cc34)cc2Cl)c1`, the inhibition in test [1] amounted to 0.93%; in [2], 1.7%; in [3], 3.31%; in test [4] it was 1.23%; in test [5], 6.44%; in [6], 0.25%. In addition, the inhibition in test [7] is 0.57%; in test [8], 1.27%; in test [9], 5.37%; in [10] it was -4.04%.

As for `Cc1cc(O)cc(C)c1/C=C/c1cncc(-c2nn[nH]n2)c1`, the inhibition in test [1] is 8.36%; in test [2], 31.5%; in test [3] it was 86.1%; in test [4], 12.4%; in test [5], 71.1%; in test [6], -0.37%. Moreover, the inhibition in test [7] is 4.03%; in [8], 19.9%; in [9] it was 68.6%; in test [10] it was -8.81%.

On to `NCc1ccc(-c2nc(-c3ccc(Cl)c(O)c3)c(-c3ccncc3)[nH]2)cc1`, for which the inhibition in test [1] was 24.2%; in [2] it was 12.6%; in test [3], 54.6%; in test [4] it was 6.87%; in [5] it was 53.1%; in test [6], -0.45%. For the same compound, the inhibition is 2.22% in test [7], 9.17% in test [8], 55.8% in [9] and -4.39% in [10].

For `O=C1Nc2ccc(C(=O)c3ccco3)cc2C1=Cc1cc(Cl)c(O)c(Cl)c1`, the inhibition in [1] was 8.5%; in test [2] it was 5.68%; in [3] it was 17.9%; in test [4], 4.71%; in [5], 21.5%; in test [6] it was 3.92%. For the same compound, the inhibition in test [7] is 20.8%; in test [8], 5.9%; in test [9] it was 15.3%; in test [10], -4.61%.

Consider `NC(=O)c1cccc(Nc2nccc(Nc3cccc4[nH]ncc34)n2)c1`, for which the inhibition was 25.4% in test [1]; 84.1% in [2]; 98.5% in test [3]; 70.2% in test [4]; 84.9% in [5]; -0.3% in [6]. Besides, the inhibition worked out at 15.4% in [7], 69.1% in test [8], 88.6% in test [9] and 4.05% in test [10].

As for `CNC(=O)c1cncc(/C=C/c2c(Cl)cccc2Cl)c1`, the inhibition in test [1] was 4.22%; in [2] it was 12.5%; in [3] it was 54.5%; in test [4], 8.37%; in test [5], 40.5%; in [6], 6%. In addition, the inhibition is 9.12% in test [7], 7.46% in test [8], 35.7% in test [9] and -6.04% in [10].

Regarding `COc1ccc(-c2ccncc2)cc1C(N)=O`, the inhibition in [1] was found to be 2.08%; in [2], 4.84%; in test [3], 2.94%; in test [4], 4.11%; in test [5], 5.76%; in [6], 3.85%. Also, the inhibition in [7] was 6.43%; in test [8], 3.92%; in test [9], 4.08%; in test [10], -7.91%.

On to `CC(C)=Cc1cccc2c1/C(=N/Nc1ccc(S(N)(=O)=O)cc1)C(=O)N2`, for which the inhibition stood at 18.2% in test [1]; 4.12% in test [2]; 21.9% in [3]; 2.44% in test [4]; 12.7% in test [5]; 2.57% in [6]. Moreover, the inhibition in test [7] amounted to 10.4%; in test [8], 3.09%; in [9], 14%; in test [10], 1.02%.

The record behind these values is ChEMBL document CHEMBL1961873, “Compounds: GSK PKIS; Assays: Nanosyn kinase panel” (2012).
